From PubChem BioAssay (NCATS)
Inconclusive results are not listed. A call without a number means that no potency is given here. Active and inactive are the calls of the source. Unless noted, calls follow the shape of the dose curve; as a rule, active = well fitted curve in the direction sought with a large enough effect (not every such curve was filed as active); inconclusive = small, poorly fitted or top-dose-only effect, or effect the other way, or another doubt; inactive = no such curve, though single readings can be large or run the other way.

molecular target: Pyruvate kinase PKM (Homo sapiens) (UniProt P14618); test: qHTS Assay for Activators of Human Muscle Pyruvate Kinase (AID 954); settings: purified human muscle pyruvate kinase, luciferase-coupled luminescence, 1 h; series mostly up to 57.5 µM
Method in brief: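 Purified human PKM2 (0.1 nM) with 0.5 mM PEP (Km) and 0.1 mM ADP in 50 mM imidazole pH 7.2, KCl, MgCl2, 1 h at room temperature; ATP formed read by coupled luciferase luminescence. Normalized to no-enzyme/110 uM thiadiazolimine inhibition; 0.3 nM enzyme column for activation.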

Sequence of Pyruvate kinase PKM (Homo sapiens) (P14618 whole entry, looked up): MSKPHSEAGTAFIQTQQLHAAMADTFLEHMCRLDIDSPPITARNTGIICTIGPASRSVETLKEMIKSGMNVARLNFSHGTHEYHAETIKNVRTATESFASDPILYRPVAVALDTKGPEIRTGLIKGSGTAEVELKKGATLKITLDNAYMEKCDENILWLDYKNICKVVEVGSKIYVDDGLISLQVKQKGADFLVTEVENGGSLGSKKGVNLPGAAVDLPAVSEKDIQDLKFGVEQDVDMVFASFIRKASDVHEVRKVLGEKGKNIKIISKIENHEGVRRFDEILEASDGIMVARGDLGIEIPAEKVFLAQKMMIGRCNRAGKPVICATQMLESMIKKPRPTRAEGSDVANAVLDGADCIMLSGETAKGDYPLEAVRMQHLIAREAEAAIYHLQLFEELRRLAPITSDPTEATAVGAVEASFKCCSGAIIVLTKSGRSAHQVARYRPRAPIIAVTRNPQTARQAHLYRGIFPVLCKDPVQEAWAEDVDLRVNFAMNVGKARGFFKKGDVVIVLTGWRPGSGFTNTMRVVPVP

Question: With `COc1cc(C(=O)OCCCN2CCCN(CCCOC(=O)c3cc(OC)c(OC)c(OC)c3)CC2)cc(OC)c1OC` as the compound, how does the outcome read?
Answer: inactive

Question: For `c1cc(CN2CCCCC2)cc(OCCCNc2nc3ccccc3s2)c1`, which outcome is on record?
Answer: inactive

Question: Which outcome does the source give for `c1cnc(N2CCN(Cc3ccc4c(c3)OCO4)CC2)nc1` here?
Answer: inactive

Question: With `CCCCNc1c(C(=O)OCC)c(C)nc2c1cnn2CC` as the compound, how does the outcome read?
Answer: inactive

Question: For `O=C(CCCN1CCC(O)(c2cccc(C(F)(F)F)c2)CC1)c1ccc(F)cc1`, which outcome is on record?
Answer: inactive

Question: Which outcome does the source give for `CCN1CCc2nc(N)oc2CC1` here?
Answer: inactive

Question: For `CCOC(=O)c1cnc2c(cnn2CC)c1NN=C(C)C`, which outcome is on record?
Answer: inactive

Question: Which outcome does the source give for `Cc1nc2c([nH]1)c(=O)n(C)c(=O)n2Cc1ccco1` here?
Answer: inactive

Question: With `CN(C(=O)CCCOc1ccc2[nH]c(=O)ccc2c1)C1CCCCC1` as the compound, how does the outcome read?
Answer: inactive

Question: For `CCC(=O)c1ccc2c(c1)N(CCCN(C)C)c1ccccc1S2`, which outcome is on record?
Answer: inactive

Question: For `COC(=O)[C@@H](N)Cc1ccc(O)c(O)c1`, which outcome is on record?
Answer: inactive

Question: Which outcome does the source give for `NCCCNCCSP(=O)(O)O` here?
Answer: inactive

Question: For `CC1=C(C)C(=O)C(CCCCC#CCCCC#CCO)=C(C)C1=O`, which outcome is on record?
Answer: inactive

Question: For `COc1cc2c(cc1OC)-c1cc(=Nc3c(C)cc(C)cc3C)n(C)c(=O)n1CC2`, which outcome is on record?
Answer: inactive

Question: For `O=C1CC2(CCCC2)CC(=O)N1CCCCN1CCN(c2ncccn2)CC1`, which outcome is on record?
Answer: inactive

Question: For `C(=C\c1ccccc1)/CN1CCN(C(c2ccccc2)c2ccccc2)CC1`, which outcome is on record?
Answer: inactive

Question: For `C#CCN(C)CCCOc1ccc(Cl)cc1Cl`, which outcome is on record?
Answer: inactive

Question: For `C[N+](C)(C)CCOC(=O)CCC(=O)OCC[N+](C)(C)C`, which outcome is on record?
Answer: inactive

Question: For `NC(N)=NC(=O)Cc1c(Cl)cccc1Cl`, which outcome is on record?
Answer: inactive

Question: Which outcome does the source give for `CC(=O)Oc1cc(C(C)C)c(OCCN(C)C)cc1C` here?
Answer: inactive

tested on: not listed separately; test: MultiTox-Fluor Cytotoxicity Assay - LYMP1-002 - Dead Cells (AID 960; active = well fitted curve in the direction sought with a large enough effect; an effect the other way counts as inactive or inconclusive; also: nearly all actives have a fitted effect of over 60% in size; also: potency is read from the fitted curve at half-maximal effect); settings: LYMP1-002 lymphoblastoid cells, dead-cell protease fluorescence; series mostly up to 46.1 µM
Method in brief: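 LYMP1-002 cells 2500/well; 5 hr 37 C pre-incubation; compound 16 hr 37 C; MultiTox-Fluor reagent 60 min RT; dead-cell fluor Ex/Em 485/520. Norm. to DMSO (0%) vs 15 uM tetraoctylammonium bromide (100%); Hill AC50.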

Question: With `COC(=O)[C@H]1[C@H]2C[C@@H]3c4[nH]c5cc(OC)ccc5c4CCN3C[C@H]2C[C@@H](OC(=O)c2cc(OC)c(OC)c(OC)c2)[C@@H]1OC` as the compound, how does the Potency read?
Answer: 31.6 µM (active)

Question: Which Potency does the source give for `CCCCOCCOCCOCc1cc2c(cc1CCC)OCO2` here?
Answer: inactive

Question: Which Potency does the source give for `NC(=Nc1ccccc1)Nc1ccccc1` here?
Answer: inactive

tested on: not listed separately; test: MultiTox-Fluor Cytotoxicity Assay - LYMP1-003 - Dead Cells (AID 961; active = well fitted curve in the direction sought with a large enough effect; an effect the other way counts as inactive or inconclusive; also: nearly all actives have a fitted effect of over 70% in size; also: potency is read from the fitted curve at half-maximal effect); settings: LYMP1-003 lymphoblastoid cells, dead-cell protease fluorescence; series mostly up to 92.2 µM
Method in brief: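 LYMP1-003 human lymphoblastoid cells (2500/well) exposed to compound 16 h at 37 C in complete medium; dead-cell protease read with bis-AAF-R110 fluorescence (Ex/Em 485/520) after 60 min at room temperature. Normalized to DMSO and 15 uM tetraoctylammonium bromide; AC50 from Hill fit.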

Question: Which Potency does the source give for `COC(=O)[C@H]1[C@H]2C[C@@H]3c4[nH]c5cc(OC)ccc5c4CCN3C[C@H]2C[C@@H](OC(=O)c2cc(OC)c(OC)c(OC)c2)[C@@H]1OC` here?
Answer: 50.1 µM (active)

Question: Which Potency does the source give for `CCCCOCCOCCOCc1cc2c(cc1CCC)OCO2` here?
Answer: inactive

Question: Which Potency does the source give for `NC(=Nc1ccccc1)Nc1ccccc1` here?
Answer: inactive

tested on: not listed separately; test: MultiTox-Fluor Cytotoxicity Assay - LYMP1-003 - Live Cells (AID 962; active = well fitted curve in the direction sought with a large enough effect; an effect the other way counts as inactive or inconclusive;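 also: cytotoxic hits lower the live-cell protease signal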); settings: LYMP1-003 lymphoblastoid cells, MultiTox-Fluor live-cell protease fluorescence; series mostly up to 92.2 µM
Method in brief: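 qHTS, 1536-well; 2500 cells/well LYMP1-003; 5 hr 37 C settle; cpd 16 hr 37 C; MultiTox-Fluor reagent 60 min RT; live-cell protease fluor. 405/510; Hill-fit AC50; tetraoctylammonium bromide pos. ctrl.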

Question: Which outcome does the source give for `COC(=O)[C@H]1[C@H]2C[C@@H]3c4[nH]c5cc(OC)ccc5c4CCN3C[C@H]2C[C@@H](OC(=O)c2cc(OC)c(OC)c(OC)c2)[C@@H]1OC` here?
Answer: inactive

Question: Which outcome does the source give for `CCCCOCCOCCOCc1cc2c(cc1CCC)OCO2` here?
Answer: inactive

Question: With `NC(=Nc1ccccc1)Nc1ccccc1` as the compound, how does the outcome read?
Answer: inactive
